Experiments:
Assay in all cases: DAPPL (digital affinity profiling via proximity ligation, sequencing); 10 mM Tris-HCl pH 7.5, 50 mM NaCl, 1 mM DTT, 4% glycerol, room temperature, 30 min; GST-TFs on glutathione beads, 16-mer random dsDNA library, 0.1% formaldehyde crosslink after washing; high values mean tight binding
FEV = target: T1, FEV (Homo sapiens, UniProt Q99581 1-238); settings: protein: recombinant; tags: N-terminal GST; dsDNA, one strand shown
T1 sequence: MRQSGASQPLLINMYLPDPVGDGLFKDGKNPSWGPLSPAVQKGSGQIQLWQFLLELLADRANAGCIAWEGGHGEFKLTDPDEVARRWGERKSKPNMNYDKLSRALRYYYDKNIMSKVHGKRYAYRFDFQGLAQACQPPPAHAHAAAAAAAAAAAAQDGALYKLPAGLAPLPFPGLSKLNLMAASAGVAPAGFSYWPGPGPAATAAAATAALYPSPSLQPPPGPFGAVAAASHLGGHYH
Procedure, shortened: (§1)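 Pools of DNA-barcoded human transcription factors, expressed in yeast as GST fusions on glutathione beads and combined with a tag-only sample, were incubated with 200 nmole of a 16-mer random double-stranded DNA library. Incubation took 30 min at room temperature in Tris/NaCl/DTT/glycerol buffer and was followed by washing, 0.1% formaldehyde crosslinking, proximity ligation (BsaI/T4 ligase, 1 h, 37 °C), PCR amplification and sequencing on an Illumina NextSeq500. Binding signal is the ratio of a hexamer's read frequency for a factor to its frequency for the tag-only sample.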

ETV5 = ETV5 (Homo sapiens, UniProt P41161 1-510); settings: protein: recombinant; tags: N-terminal GST; dsDNA, one strand shown
Procedure, shortened: as §1

HSF1 = HSF1 (Homo sapiens, UniProt Q00613 1-529); settings: protein: recombinant; tags: N-terminal GST; chain copies: 3; dsDNA, one strand shown
Procedure, shortened: as §1

SPIC = target: T2, SPIC (Homo sapiens, UniProt Q8N5J4 1-248); settings: protein: recombinant; tags: N-terminal GST; dsDNA, one strand shown
T2 sequence: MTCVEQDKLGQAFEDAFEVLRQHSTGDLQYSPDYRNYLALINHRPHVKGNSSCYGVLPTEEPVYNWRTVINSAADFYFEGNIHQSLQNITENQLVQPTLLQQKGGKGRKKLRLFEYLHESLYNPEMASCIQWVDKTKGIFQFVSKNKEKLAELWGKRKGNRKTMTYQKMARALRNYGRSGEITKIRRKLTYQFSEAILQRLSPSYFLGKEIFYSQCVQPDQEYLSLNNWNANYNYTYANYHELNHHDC
Procedure, shortened: as §1

ELF4 = ELF4 (Homo sapiens, UniProt Q99607 1-663); settings: protein: recombinant; tags: N-terminal GST; dsDNA, one strand shown
Procedure, shortened: as §1

ELK4 = target: T3, ELK4 (Homo sapiens, UniProt P28324-2 1-405); settings: protein: recombinant; tags: N-terminal GST; dsDNA, one strand shown
T3 sequence: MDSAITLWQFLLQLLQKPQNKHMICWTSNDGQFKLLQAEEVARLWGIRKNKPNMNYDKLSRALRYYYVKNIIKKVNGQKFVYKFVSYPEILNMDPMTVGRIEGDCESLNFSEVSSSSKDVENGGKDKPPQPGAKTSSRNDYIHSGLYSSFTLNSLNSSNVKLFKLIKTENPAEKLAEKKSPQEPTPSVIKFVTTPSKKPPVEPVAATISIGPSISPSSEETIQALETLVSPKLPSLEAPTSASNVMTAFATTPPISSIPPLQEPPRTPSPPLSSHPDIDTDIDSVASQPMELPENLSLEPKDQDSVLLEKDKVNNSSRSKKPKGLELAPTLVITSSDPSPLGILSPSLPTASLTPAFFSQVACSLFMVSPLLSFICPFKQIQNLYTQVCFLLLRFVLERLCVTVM
Procedure, shortened: as §1

ETV2 = target: T4, ETV2 (Homo sapiens, UniProt O00321 1-342); settings: protein: recombinant; tags: N-terminal GST; dsDNA, one strand shown
T4 sequence: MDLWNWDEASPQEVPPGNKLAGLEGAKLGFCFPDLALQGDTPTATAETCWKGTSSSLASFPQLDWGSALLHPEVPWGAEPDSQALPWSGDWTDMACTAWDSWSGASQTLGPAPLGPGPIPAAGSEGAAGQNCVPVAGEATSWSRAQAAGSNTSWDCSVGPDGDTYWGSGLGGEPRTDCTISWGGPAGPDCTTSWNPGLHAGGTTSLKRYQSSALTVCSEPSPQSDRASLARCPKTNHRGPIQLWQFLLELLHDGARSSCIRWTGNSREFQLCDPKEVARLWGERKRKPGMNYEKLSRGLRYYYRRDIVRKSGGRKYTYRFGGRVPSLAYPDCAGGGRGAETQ
Procedure, shortened: as §1

ELF3 = target: T5, ELF3 (Homo sapiens, UniProt P78545 1-371); settings: protein: recombinant; tags: N-terminal GST; dsDNA, one strand shown
T5 sequence: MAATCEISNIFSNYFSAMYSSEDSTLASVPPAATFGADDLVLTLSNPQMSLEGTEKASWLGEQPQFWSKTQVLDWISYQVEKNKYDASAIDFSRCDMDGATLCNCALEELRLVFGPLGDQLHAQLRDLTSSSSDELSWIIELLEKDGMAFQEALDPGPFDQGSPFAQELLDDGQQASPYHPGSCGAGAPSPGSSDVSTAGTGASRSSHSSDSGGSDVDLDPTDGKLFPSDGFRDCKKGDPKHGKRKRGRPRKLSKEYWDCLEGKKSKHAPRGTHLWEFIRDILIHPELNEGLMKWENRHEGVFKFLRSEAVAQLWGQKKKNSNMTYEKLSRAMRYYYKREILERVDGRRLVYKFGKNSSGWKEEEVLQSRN
Procedure, shortened: as §1

CRX = CRX (Homo sapiens, UniProt O43186 1-299); settings: protein: recombinant; tags: N-terminal GST; dsDNA, one strand shown
Procedure, shortened: as §1

ETV1 = ETV1 (Homo sapiens, UniProt P50549 1-477); settings: protein: recombinant; tags: N-terminal GST; dsDNA, one strand shown
Procedure, shortened: as §1

ERF = target: T6, ERF (Homo sapiens, UniProt P50548 1-548); settings: protein: recombinant; tags: N-terminal GST; dsDNA, one strand shown
T6 sequence: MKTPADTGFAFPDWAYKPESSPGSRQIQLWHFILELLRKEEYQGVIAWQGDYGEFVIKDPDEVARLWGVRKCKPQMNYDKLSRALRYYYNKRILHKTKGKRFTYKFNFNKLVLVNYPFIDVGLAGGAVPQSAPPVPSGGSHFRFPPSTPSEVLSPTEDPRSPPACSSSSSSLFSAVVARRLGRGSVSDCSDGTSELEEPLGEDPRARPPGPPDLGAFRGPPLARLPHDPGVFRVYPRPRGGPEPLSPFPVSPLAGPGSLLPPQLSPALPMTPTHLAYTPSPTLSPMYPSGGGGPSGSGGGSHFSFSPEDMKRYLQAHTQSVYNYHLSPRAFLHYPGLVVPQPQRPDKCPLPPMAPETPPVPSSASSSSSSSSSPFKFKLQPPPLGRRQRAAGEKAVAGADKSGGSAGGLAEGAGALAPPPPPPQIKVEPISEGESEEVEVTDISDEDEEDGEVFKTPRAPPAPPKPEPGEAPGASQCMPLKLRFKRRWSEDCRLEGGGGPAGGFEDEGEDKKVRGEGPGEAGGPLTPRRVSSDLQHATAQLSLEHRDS
Procedure, shortened: as §1

ETV3L = target: T7, ETV3L (Homo sapiens, UniProt Q6ZN32 1-361); settings: protein: recombinant; tags: N-terminal GST; dsDNA, one strand shown
T7 sequence: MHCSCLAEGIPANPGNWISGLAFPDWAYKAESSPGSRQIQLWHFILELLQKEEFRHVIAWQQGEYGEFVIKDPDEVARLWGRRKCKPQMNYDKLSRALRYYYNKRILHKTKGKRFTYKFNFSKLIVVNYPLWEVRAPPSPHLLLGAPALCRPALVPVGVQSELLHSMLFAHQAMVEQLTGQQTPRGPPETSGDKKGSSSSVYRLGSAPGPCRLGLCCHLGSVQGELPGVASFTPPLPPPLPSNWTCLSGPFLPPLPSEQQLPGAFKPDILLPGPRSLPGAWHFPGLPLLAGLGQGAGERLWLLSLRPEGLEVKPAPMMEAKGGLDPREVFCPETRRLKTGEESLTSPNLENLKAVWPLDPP
Procedure, shortened: as §1

ETS2 = target: T8, ETS2 (Homo sapiens, UniProt P15036 1-469); settings: protein: recombinant; tags: N-terminal GST; dsDNA, one strand shown
T8 sequence: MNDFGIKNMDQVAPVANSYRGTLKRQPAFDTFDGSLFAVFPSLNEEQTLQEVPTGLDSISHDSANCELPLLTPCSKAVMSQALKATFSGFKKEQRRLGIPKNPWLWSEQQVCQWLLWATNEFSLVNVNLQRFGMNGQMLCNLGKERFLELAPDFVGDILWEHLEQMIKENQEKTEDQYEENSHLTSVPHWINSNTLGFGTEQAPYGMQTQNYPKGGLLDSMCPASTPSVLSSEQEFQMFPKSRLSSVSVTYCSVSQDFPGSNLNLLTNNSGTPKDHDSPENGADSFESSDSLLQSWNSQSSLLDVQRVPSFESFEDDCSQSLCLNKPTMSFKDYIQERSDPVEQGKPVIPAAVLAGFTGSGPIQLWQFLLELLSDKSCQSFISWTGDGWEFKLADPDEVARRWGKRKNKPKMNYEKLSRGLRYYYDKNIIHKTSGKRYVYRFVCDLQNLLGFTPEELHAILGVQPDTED
Procedure, shortened: as §1

SPDEF = target: T9, SPDEF (Homo sapiens, UniProt O95238 1-335); settings: protein: recombinant; tags: N-terminal GST; dsDNA, one strand shown
T9 sequence: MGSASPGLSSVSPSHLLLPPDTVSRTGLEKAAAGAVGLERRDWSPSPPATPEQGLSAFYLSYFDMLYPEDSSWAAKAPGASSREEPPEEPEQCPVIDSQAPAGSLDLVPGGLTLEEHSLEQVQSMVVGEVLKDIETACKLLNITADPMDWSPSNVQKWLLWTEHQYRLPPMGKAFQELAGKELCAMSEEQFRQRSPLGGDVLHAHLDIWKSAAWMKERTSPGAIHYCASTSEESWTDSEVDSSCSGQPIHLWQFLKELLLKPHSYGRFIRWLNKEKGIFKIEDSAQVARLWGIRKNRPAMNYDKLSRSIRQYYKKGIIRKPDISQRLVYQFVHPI
Procedure, shortened: as §1

ETV7 = target: T10, ETV7 (Homo sapiens, UniProt Q9Y603 1-341); settings: protein: recombinant; tags: N-terminal GST; dsDNA, one strand shown
T10 sequence: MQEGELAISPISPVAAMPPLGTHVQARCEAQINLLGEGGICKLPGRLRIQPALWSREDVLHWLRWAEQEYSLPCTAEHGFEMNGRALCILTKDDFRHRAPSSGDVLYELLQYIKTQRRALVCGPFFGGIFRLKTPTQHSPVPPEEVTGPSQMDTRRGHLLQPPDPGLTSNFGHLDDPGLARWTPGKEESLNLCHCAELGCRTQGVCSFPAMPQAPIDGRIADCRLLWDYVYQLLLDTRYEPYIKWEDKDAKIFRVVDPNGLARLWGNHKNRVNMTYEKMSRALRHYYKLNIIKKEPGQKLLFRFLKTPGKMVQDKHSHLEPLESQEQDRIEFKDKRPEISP
Procedure, shortened: as §1

ELF5 = target: T11, ELF5 (Homo sapiens, UniProt Q9UKW6-2 1-255); settings: protein: recombinant; tags: N-terminal GST; dsDNA, one strand shown
T11 sequence: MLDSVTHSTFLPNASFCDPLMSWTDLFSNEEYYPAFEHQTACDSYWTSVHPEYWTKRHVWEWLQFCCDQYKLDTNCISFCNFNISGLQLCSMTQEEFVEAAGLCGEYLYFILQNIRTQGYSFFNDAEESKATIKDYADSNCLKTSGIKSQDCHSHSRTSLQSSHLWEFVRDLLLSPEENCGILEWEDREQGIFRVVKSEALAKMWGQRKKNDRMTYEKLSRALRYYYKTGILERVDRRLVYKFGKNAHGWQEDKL
Procedure, shortened: as §1

ETV3 = target: T12, ETV3 (Homo sapiens, UniProt P41162-2 1-143); settings: protein: recombinant; tags: N-terminal GST; dsDNA, one strand shown
T12 sequence: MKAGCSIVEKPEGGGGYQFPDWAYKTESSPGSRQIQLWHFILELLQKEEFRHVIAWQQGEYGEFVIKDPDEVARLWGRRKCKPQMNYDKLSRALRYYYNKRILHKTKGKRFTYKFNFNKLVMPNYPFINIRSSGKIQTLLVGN
Procedure, shortened: as §1

ETV6 = ETV6 (Homo sapiens, UniProt P41212 1-452); settings: protein: recombinant; tags: N-terminal GST; dsDNA, one strand shown
Procedure, shortened: as §1

Chain of CRX (O43186 whole entry): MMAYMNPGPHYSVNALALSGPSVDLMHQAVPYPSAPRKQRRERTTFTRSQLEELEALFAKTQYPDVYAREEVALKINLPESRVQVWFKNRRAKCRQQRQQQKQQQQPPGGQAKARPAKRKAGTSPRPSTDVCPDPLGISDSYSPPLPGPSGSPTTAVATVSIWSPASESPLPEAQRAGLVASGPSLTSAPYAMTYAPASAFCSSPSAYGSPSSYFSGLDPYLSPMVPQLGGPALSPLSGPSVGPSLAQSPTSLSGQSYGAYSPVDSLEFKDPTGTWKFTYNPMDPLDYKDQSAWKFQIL
Chain of ETV1 (P50549 whole entry): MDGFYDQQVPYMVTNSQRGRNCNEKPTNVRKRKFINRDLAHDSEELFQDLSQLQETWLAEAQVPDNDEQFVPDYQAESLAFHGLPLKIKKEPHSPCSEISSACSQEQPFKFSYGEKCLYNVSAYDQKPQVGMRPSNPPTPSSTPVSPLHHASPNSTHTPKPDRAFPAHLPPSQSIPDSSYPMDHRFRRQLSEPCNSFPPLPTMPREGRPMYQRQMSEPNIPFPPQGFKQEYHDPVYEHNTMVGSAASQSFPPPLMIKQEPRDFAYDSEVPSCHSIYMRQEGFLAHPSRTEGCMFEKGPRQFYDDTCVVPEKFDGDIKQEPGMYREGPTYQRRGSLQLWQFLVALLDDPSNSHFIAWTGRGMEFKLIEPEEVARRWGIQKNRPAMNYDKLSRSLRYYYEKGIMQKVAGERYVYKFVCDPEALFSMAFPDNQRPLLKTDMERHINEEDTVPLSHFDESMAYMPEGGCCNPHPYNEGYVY
Chain of ETV6 (P41212 whole entry): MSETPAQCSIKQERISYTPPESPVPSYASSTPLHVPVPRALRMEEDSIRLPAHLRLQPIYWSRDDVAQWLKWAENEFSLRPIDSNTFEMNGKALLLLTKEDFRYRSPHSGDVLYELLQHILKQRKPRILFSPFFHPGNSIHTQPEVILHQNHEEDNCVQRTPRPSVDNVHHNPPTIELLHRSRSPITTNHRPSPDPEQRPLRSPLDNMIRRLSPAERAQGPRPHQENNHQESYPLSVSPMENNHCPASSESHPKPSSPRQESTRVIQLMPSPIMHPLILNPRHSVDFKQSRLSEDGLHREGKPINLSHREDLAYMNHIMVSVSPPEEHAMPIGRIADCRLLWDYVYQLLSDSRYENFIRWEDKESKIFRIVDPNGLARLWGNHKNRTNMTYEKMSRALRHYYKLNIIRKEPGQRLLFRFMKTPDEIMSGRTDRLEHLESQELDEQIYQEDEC
Chain of HSF1 (Q00613 whole entry): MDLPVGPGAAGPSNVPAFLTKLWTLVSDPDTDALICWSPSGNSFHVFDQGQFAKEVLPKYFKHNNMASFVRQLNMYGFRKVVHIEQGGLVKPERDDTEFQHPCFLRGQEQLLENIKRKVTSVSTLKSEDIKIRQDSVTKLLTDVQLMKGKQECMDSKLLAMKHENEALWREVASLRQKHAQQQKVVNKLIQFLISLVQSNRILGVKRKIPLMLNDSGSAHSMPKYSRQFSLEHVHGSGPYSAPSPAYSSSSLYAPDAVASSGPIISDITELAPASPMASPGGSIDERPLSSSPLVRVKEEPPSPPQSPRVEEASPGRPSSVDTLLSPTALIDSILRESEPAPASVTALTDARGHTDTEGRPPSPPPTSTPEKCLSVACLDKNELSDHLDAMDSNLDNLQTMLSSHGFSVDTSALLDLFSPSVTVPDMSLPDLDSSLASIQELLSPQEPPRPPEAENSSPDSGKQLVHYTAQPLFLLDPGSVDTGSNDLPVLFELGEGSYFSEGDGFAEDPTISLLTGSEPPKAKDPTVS
Chain of ELF4 (Q99607 whole entry): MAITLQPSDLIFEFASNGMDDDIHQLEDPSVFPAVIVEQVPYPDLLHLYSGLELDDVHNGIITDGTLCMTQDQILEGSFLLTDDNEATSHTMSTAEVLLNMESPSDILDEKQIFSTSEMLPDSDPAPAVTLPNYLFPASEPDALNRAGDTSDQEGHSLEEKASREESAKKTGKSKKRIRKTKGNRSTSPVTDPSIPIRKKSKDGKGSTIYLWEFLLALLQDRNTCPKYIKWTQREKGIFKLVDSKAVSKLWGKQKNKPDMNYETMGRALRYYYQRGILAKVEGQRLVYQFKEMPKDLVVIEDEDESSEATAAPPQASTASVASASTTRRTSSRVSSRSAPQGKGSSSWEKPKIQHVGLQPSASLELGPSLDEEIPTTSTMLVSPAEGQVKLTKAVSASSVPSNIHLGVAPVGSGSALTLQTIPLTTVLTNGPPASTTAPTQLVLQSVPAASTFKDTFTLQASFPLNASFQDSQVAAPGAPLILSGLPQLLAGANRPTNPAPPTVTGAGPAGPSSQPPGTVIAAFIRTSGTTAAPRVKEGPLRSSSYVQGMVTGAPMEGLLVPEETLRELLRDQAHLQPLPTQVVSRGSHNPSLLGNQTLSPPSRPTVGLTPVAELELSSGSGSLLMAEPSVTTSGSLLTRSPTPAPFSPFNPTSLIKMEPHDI
Chain of ETV5 (P41161 whole entry): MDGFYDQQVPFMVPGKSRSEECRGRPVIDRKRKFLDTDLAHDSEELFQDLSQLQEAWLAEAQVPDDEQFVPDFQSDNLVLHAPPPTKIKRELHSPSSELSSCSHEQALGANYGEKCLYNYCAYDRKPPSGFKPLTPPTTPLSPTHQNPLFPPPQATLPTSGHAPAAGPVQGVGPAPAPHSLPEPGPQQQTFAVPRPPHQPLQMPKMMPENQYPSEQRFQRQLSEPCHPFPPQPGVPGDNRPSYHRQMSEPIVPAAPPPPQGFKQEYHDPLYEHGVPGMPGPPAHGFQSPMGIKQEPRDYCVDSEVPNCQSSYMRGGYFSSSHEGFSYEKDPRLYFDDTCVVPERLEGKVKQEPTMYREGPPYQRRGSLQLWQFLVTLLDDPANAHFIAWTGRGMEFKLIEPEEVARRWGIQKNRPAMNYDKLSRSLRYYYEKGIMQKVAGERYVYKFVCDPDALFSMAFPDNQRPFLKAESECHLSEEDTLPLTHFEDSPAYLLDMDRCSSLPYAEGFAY

CTCTTT
binding signal (FEV): 1.47 fold enrichment (6-mer frequency, TF over GST control) | binding signal (ETV5): 1.42 fold enrichment (6-mer frequency, TF over GST control) | binding signal (HSF1): 1.4 fold enrichment (6-mer frequency, TF over GST control) | binding signal (SPIC): 1.35 fold enrichment (6-mer frequency, TF over GST control) | binding signal (ELF4): 1.44 fold enrichment (6-mer frequency, TF over GST control) | binding signal (ELK4): 1.31 fold enrichment (6-mer frequency, TF over GST control) | binding signal (ETV2): 1.58 fold enrichment (6-mer frequency, TF over GST control) | binding signal (ELF3): 1.4 fold enrichment (6-mer frequency, TF over GST control) | binding signal (CRX): 1.53 fold enrichment (6-mer frequency, TF over GST control) | binding signal (ETV1): 1.44 fold enrichment (6-mer frequency, TF over GST control) | binding signal (ERF): 1.39 fold enrichment (6-mer frequency, TF over GST control) | binding signal (ETV3L): 1.53 fold enrichment (6-mer frequency, TF over GST control) | binding signal (ETS2): 1.41 fold enrichment (6-mer frequency, TF over GST control) | binding signal (SPDEF): 1.53 fold enrichment (6-mer frequency, TF over GST control) | binding signal (ETV7): 1.5 fold enrichment (6-mer frequency, TF over GST control) | binding signal (ELF5): 1.42 fold enrichment (6-mer frequency, TF over GST control) | binding signal (ETV3): 1.53 fold enrichment (6-mer frequency, TF over GST control) | binding signal (ETV6): 1.4 fold enrichment (6-mer frequency, TF over GST control)

Source: paper PMC7862700, “An all-to-all approach to the identification of sequence-specific readers for epigenetic DNA modifications on cytosine”
